The source of these data is PubChem BioAssay (EPA / NIEHS).

Each structure is given as a SMILES string. Results filed as inconclusive are left out. Activity calls are given as the source filed them. How the source made its calls: active means hit-call score of the fitted dose curve at least 0.9, where 1 is the maximum; inconclusive means response in the unintended direction; inactive means score below 0.9.

Read-out in the experiment: xenobiotic metabolism (CYP2C9), CYP2C9 (gene 1559)
The experiment in a line: CLD_CYP2C9_6hr: CellzDirect (CLD) Gene Expression Assay for xenobiotic metabolism (CYP2C9) at 6 hours (AID 2283664). Here is the method:
CLD_6hr is a cell-based, multiplexed-readout assay that uses hepatocyte, a human liver primary cell, with measurements taken at 6 hours after chemical dosing in a 96-well plate.CLD_CYP2C9_6hr is one of 16 assay component(s) measured or calculated from the CLD_6hr assay. It is designed to make measurements of mRNA induction, a form of inducible reporter, as detected with chemiluminescence signals by Quantitative Nuclease Protection Assay (qNPA) technology.Data from the assay component CLD_CYP2C9_6hr was analyzed at the endpoint, CLD_CYP2C9_6hr, in the positive analysis fitting direction relative to DMSO as the negative control and baseline of activity. Using a type of inducible reporter, gain-of-signal activity can be used to understand changes in the reporter gene as they relate to the gene CYP2C9. Furthermore, this assay endpoint can be referred to as a primary readout. To generalize the intended target to other relatable targets, this assay endpoint is annotated to the cyp intended target family, where subfamily is xenobiotic metabolism.
Human hepatocyte cultures were treated daily for two consecutive days with fresh dosing solutions containing appropriate concentrations of the 320 ToxCast chemicals (chemical identities were blinded to CellzDirect and other ToxCast collaborators), vehicle control (0.2% DMSO), and positive control inducers as summarized in Table 1. Due to the large number of treatment groups and chemicals examined, the ToxCast chemicals were divided into two groups (spanning two independent cultures of hepatocytes from separate donor preparations (Hu778: ToxCast plates 1 and 2; Hu776: ToxCast plates 3 and 4). Each preparation of human hepatocyte cultures was treated with respective vehicle control, medium only control, set of six positive controls/reference chemicals for the five hepatic receptor pathways, and a subset of eight of the ToxCast chemicals (indoxacarb, pyrithiobac-sodium, norflurazon, cyhalofop-butyl, methomyl, thiram, acetochlor, and propiconazole). These replicate data, coupled with internal replicates designed within the blinded ToxCast chemical library, provided additional data to evaluate interindividual differences between hepatocyte preparations and their potential impact on chemical profiles.Cell morphology and integrity were evaluated using phase-contrast microscopy as an indicator of hepatocyte cell health (Tyson & Green, 1987). Cultures for each treatment group (i.e., media, vehicle [0.2% DMSO], positive control inducers [multiple concentrations], and the ToxCast chemicals [multiple concentrations]) were observed and cell morphology was assessed relative to vehicle control cultures at each harvest time point (0, 6, 24, or 48 h). […] Images were evaluated at the conclusion of the study to assess changes in cell integrity and account for the effects of chemical exposure on uncharacteristic changes in concentration-dependent gene expression profiles. The results from these determinations of apparent cytotoxicity were annotated (yes/no) alongside the corresponding qNPA data for reference.At the conclusion of each treatment period, hepatocyte cultures (96-well) were washed with 1 volume of HBSS, lysed by addition of 25 ul ArrayPlate lysis buffer (HTG, Tucson, AZ), and 70 ul/well of Denaturation Oil, denatured by incubation at 95C for 10 min, and frozen at approximately -70C until analysis by nuclease protection assay (qNPA) (Roberts et al., 2007). For qNPA analysis, cell lysates were thawed at 50C for approximately 30 min, qNPA probes were added, and samples were incubated at 95C for 10 min to begin the detection process by denaturing the target RNA, dissociating the duplexes and secondary structure hybridization. At the conclusion of the hybridization period, S1 nuclease reagent was added to each sample to digest all nonprotected nucleotides at 50C for 60-90 min. […]
For the molecule `COC(=O)c1ccccc1S(=O)(=O)NC(=O)N(C)c1nc(C)nc(OC)n1`, the call was inactive.
For `CCCN(CCOc1c(Cl)cc(Cl)cc1Cl)C(=O)n1ccnc1`, the molecule was called inactive.
Turning to `CC1(c2ccc(Oc3ccccc3)cc2)OC(=O)N(Nc2ccccc2)C1=O` (centres undefined), the call was inactive.
In the case of `O=C(NC(=O)c1c(F)cccc1F)Nc1ccc(OC(F)(F)C(F)OC(F)(F)F)c(Cl)c1` (centres undefined), the call was inactive.
As for `CNC(=O)CSP(=S)(OC)OC`, the molecule was called inactive.
Turning to `[2H]C1([2H])[n+]2ccccc2-c2cccc[n+]2C1([2H])[2H]`, the call was inactive.
In the case of `CCc1ccc(C(=O)NN(C(=O)c2cc(C)cc(C)c2)C(C)(C)C)cc1` it was “inactive”; in that of `O=C(O)CCCOc1ccc(Cl)cc1Cl`, “inactive”.
In the case of `O=[N+]([O-])/N=C1\NCCN1Cc1ccc(Cl)nc1` it was “inactive”; in that of `O=C(O)COc1ccc(Cl)cc1Cl`, “inactive”; in that of `Oc1cc(Cl)ccc1Oc1ccc(Cl)cc1Cl`, “inactive”.
For `CCC(C)(NC(=O)c1cc(Cl)c(C)c(Cl)c1)C(=O)CCl` (centres undefined) the value was “inactive”; for `Cc1[nH]c(=O)n(C(C)(C)C)c(=O)c1Cl`, “inactive”; for `COc1cc(OC)nc(NC(=O)NS(=O)(=O)c2cc(NC=O)ccc2C(=O)N(C)C)n1`, “inactive”.
Regarding `C[C@H]1[C@H](c2ccc(Cl)cc2)SC(=O)N1C(=O)NC1CCCCC1`, the outcome was inactive.
In the case of `COC(=O)c1ccccc1CS(=O)(=O)NC(=O)Nc1nc(OC)cc(OC)n1`, the result was inactive.
As for `CNC(=O)Oc1ccccc1OC(C)C`, the result was inactive.
Consider `OCCOc1ccccc1`, for which the call was inactive.
Regarding `Cc1cc(C)nc(NC(=O)NS(=O)(=O)c2ccccc2C(=O)OC2COC2)n1`, the molecule was called inactive.
